Only some compounds are listed: those with a hit (about 2.2% of all), similar ones and a draw of the others.
pCIP destab – compounds decreasing mouse p/CIP protein stability; Q05BA5; F442A p/CIP-EGFP cells, EGFP fluorescence, 16 h; decrease of EGFP signal, % at 10 µM; 290,000 compounds, 0.01% hits; AID 1984;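 active = EGFP signal decrease of at least 30% at 10 µM or well 3 SD below plate mean, unless failing retest; inactive = the rest, including hits failing retest or dose response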
GASC-1 inh – inhibitors of human GASC-1 (JMJD2C) demethylase; 330,000 compounds, 0.069% hits; AID 2099; GST-JMJD2C(1-420) H3K9me3 demethylation, DELFIA europium; inhibition, % at 2.35 µM; Q9H3R0;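 active = more than half of a compound's replicate wells show inhibition beyond 50%, single wells judged on their own value; inconclusive = some, but no more than half, of replicates pass 50% inhibition; inactive = no replicate passes 50% inhibition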;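 also: signal counts dimethyl H3K9 product captured on neutravidin plate; 0% = median of DMSO wells and 100% = 0.3 times that DMSO median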
PHOSPHO1 inh – PHOSPHO1 (human) inhibition; Q8TCT1; recombinant PHOSPHO1, absorbance phosphatase assay; inhibition, % at 13.3 µM; 290,000 compounds, 1.1% hits; AID 1565; in the data active = inhibition above about 60%
PvdQ acylase – P. aeruginosa PvdQ acylase inhibition; 340,000 compounds, 0.063% hits; inhibition, % at 10 µM; purified PvdQ acylase, fluorescence plate reader; in the data active = inhibition above about 30%, passing the limit was not always enough; inconclusive = no clear call, values can overlap the other calls;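 also: 0% = vehicle neutral wells and 100% = reference inhibitor wells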
Mot1-301 SUMO – SUMOylation pathway inhibition by Mot1-301 growth rescue | AID 2716 | S. cerevisiae Mot1-301 growth rescue, ATP luminescence, 38.5C; percent above DMSO median, 100 means doubled | growth rescue, % at 18.8 µM | 320,000 compounds, 1% hits;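 active = every valid replicate shows activation above 250% relative to neutral control wells; inactive = the rest, any valid replicate at or below 250%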;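 also: OY570 slx delta 5 strain wells were the positive control but not used for scaling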
HDAC3 inh – human HDAC3 inhibition. O15379. recombinant HDAC3, fluorogenic peptide/trypsin coupled, fluorescence. inhibition, % at 8.3 µM. 320,000 compounds, 0.15% hits; in the data active = inhibition above about 26%, passing the limit was not always enough; inconclusive = no clear call, values can overlap the other calls
An asterisk follows results filed as active; i = inactive; ? = inconclusive; / = no result shown; + = active, no number.

SMILES	pCIP destab	GASC-1 inh	PHOSPHO1 inh	PvdQ acylase	Mot1-301 SUMO	HDAC3 inh
CN(C(=O)c1ccc(NC(=O)Cc2ccc(NC(=O)C3CCN(C(=O)c4ccccc4)CC3)cc2)cc1)C1CC1	/	58*	/	1	0	-9
Oc1c(Cl)cc(Cl)cc1Sc1cc(Cl)cc(Cl)c1O	-9	?	21	/	282*	-2
O=[N+]([O-])c1ccc(NCCCN2CCOCC2)c([N+](=O)[O-])c1	-23	-1	40	-4	600*	8
Cc1ccc(-c2nc(-c3ccncc3)no2)cc1C	-9	5	40	4	31	2
COc1ccccc1N1C(=O)CC(Sc2n[nH]c(-c3cccc(C)c3)n2)C1=O (centres undefined)	-6	-4	81*	1	-3	3
O=C(CCc1ccccc1)Nc1cc2c3c(c1)CC(=O)N3CCC2	/	20	/	-10	-11	-6
Cc1cc(C(=O)CSc2nnc(-c3ccc(Cl)cc3)n2CC2CCCO2)c(C)n1C (centres undefined)	8	7	-18	1	-21	2
Cc1[nH]nc2c1C(c1cccs1)C1=C(CCCC1=O)N2 (centres undefined)	-11	17	-23	-17	-10	-2
COc1cc(Br)cc(/C=N/NC(=O)Cc2ccccc2)c1O	/	1	/	-7	35	1
Cc1ccc(Cl)c(OCCN2CCCC(C)C2)c1 (centres undefined)	-14	10	-4	0	538*	-1
COCCCn1c(=O)c2ccccc2n(Cc2ccc(C)cc2)c1=O	-16	1	8	-14	42	-5
O=C(Nc1ccc(S(=O)(=O)N2CCOCC2)cc1)c1cccc(Br)c1	-9	0	14	9	6	5
CCOc1ccc(C(=O)N2CCC3(CC2)NCCc2[nH]cnc23)cc1	-11	3	18	9	4	-1
O=S(=O)(c1cccs1)N1CCN(c2ccccc2F)CC1	-4	9	32	2	335*	5
Cc1cc(C)nc(NC(N)=NC(C)c2ccccc2)n1 (centres undefined)	-12	51*	36	/	-9	8
O=C(/C=C/c1ccc(Br)o1)NC(c1ccccc1)c1ccccc1	-10	26	-11	-11	2	15
Cc1ccc(S(=O)(=O)NCCC(=O)N2CCCCCCC2)cc1C	/	3	/	0	-1	-2
CCOC(=O)N1CCC(c2nc3ccccc3[nH]2)CC1	4	53*	-9	10	105	2
CN(c1ccc(C(=O)NCC2CCCO2)cc1)S(=O)(=O)c1ccccc1 (centres undefined)	-10	-2	20	8	-7	-2
C=CCCC(=O)N1CCCC(Cc2cccc(Cl)c2)(C(=O)OCC)C1 (centres undefined)	-15	-11	51	-20	14	4
O=C(N/N=C\C=C\c1ccco1)c1cc(-c2ccc3ccccc3c2)n[nH]1	-11	20	-9	-12	594*	9
CSc1ncccc1C(=O)Nc1ccc(OC(F)(F)F)cc1	-1	10	2	7	-18	11
CCCc1cc(=O)n2nc(N3CCC(C(=O)Nc4cccc(C(C)=O)c4)CC3)sc2n1	8	7	15	7	-9	1
CCCN(CCC)CCCNS(=O)(=O)c1ccc2c(c1)oc(=O)n2C	2	-16	62*	-14	-13	-3
CN(C(=O)COC(=O)c1ccccc1NC(=O)c1ccco1)C1CCS(=O)(=O)C1 (centres undefined)	-14	-8	48	-11	-2	5
SMILES	pCIP destab	GASC-1 inh	PHOSPHO1 inh	PvdQ acylase	Mot1-301 SUMO	HDAC3 inh
Cc1ccc(NC(=S)N2CCN(C(=O)c3ccccc3)CC2)c(C)c1	14	25	-47	-12	440*	-3
CCCCNS(=O)(=O)c1cccc(S(=O)(=O)N2CCCC2)c1	-6	1	16	-10	303*	7
CCOC(=O)c1sc2nc(C3CC3)cc(-c3ccc(OC)cc3)c2c1N	-2	-341	74*	0	-9	-36
c1ccc2sc(N3CCCN(Cc4nc(-c5cnccn5)no4)CC3)nc2c1	-2	0	40	-10	2	0
CCCOc1ccc(-c2nc(=S)[nH][nH]2)cc1	-9	-1	95*	-1	-5	7
Cn1c(SCC(=O)NC(=O)NCc2ccco2)nnc1-c1ccccc1	3	13	64*	-2	-5	2
CC(NC(=O)COC(=O)c1cc([N+](=O)[O-])ccc1N1CCOCC1)c1ccccc1 (centres undefined)	-10	-29	61*	-10	-10	0
CC(C)CNC(=O)COC(=O)c1cc(S(=O)(=O)N2CCCCC2)ccc1N1CCOCC1	9	10	12	-6	277*	9
Cc1ccc(S(=O)(=O)NCC2CCC(C(=O)NC3CCCCC3)CC2)cc1 (centres undefined)	-8	8	23	-17	9	-6
Cc1ccc2nc(SCC(=O)c3cc(C)n(C)c3C)[nH]c2c1	-6	-3	71*	-4	/	9
CCC1=NNc2cccc3c(OC)ccc1c23	-13	3	36	/	/	31*
O=C(Cc1cccc2ccccc12)N1CCCc2ccccc21	-36	58*	20	-14	-2	-2
COc1ccccc1NS(=O)(=O)c1cc(NC(=O)c2cccs2)ccc1N1CCCC1	-10	5	64*	-15	52	-8
Cc1cc2c(cc1C)CSC(c1ccccc1O)SC2	-2	-8	26	-11	273*	-3
CCOC(=O)c1[nH]cc(-c2ccccc2)c1N1CCOCC1	-6	-6	80*	-10	-13	-9
O=C(NC(Cc1ccccc1)c1nc2ccccc2[nH]1)C1CC(=O)N(c2ccc3c(c2)OCCO3)C1 (centres undefined)	-15	-31	96*	-16	-7	-2
Cc1cc(C)c(O)c(CN(C)Cc2cc(Cl)cc(Cl)c2O)c1	/	/	/	9	/	/
Fc1ccc(-n2[nH]nnc2=S)cc1N1CCCC1	-5	-3	78*	2	18	-2
Cc1ccc(C(C)C)cc1OCCCCN1CCCC1	-6	20	1	-9	320*	/
Clc1ccc(SCCOCCN2CCc3ccccc3C2)cc1	19	7	22	-27	270*	5
COc1cc2c(cc1OC)C(COc1ccccc1OC)N(C(C)=O)CC2 (centres undefined)	0	7	30	-12	187	-5
CN(C)S(=O)(=O)c1ccc(Cl)c(C(=O)NNC(=O)Cn2ccc(C(F)(F)F)n2)c1	/	/	/	-7	/	/

Screens: PubChem, several laboratories
